PubChem BioAssay (Tox21)
Results filed as inconclusive are left out. Calls of active or inactive are those of the source. Calls come from the whole dose curve; as a rule, active = well fitted curve in the direction sought with a large enough effect in the repeat runs; inconclusive = weak or mixed curves; inactive = no such curve, though single readings can be large; an effect the other way counts as inactive or inconclusive.

Columns and labels:
[1] = A CellTox Green Cytotoxicity Assay to monitor cytotoxicity in HepG2 cells - 32 hour (AID 1224883); note: nearly all actives have a fitted effect of over 50% in size; note: potency is the fitted concentration of half-maximal effect
How it was run: (§1)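 Fluorescent DNA-binding dye, 600 HepG2 cells/well, 5 h preincubation then compound in DMSO; same plates read at 0–40 h, 37 C.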

[2] = A CellTox Green Cytotoxicity Assay to monitor cytotoxicity in HEK293 cells - 8 hour (AID 1224884); note: nearly all actives have a fitted effect of over 35% in size; note: potency is the fitted concentration of half-maximal effect
How it was run: (§2)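 Homogeneous no-lysis format: HEK293 cell suspension mixed with CellTox Green reagent, seeded, incubated 5 h at 37 C/5% CO2, then dosed by pintool with compound in DMSO.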

[3] = qHTS RealTime-Glo MT Cell Viability Assay in HepG2 cells - 16 hour (AID 1224885); note: nearly all actives have a fitted effect of over 50% in size; note: potency is the fitted concentration of half-maximal effect
How it was run: (§3)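 HepG2 cells were seeded at 600 cells/well together with NanoLuc luciferase and a cell-permeant prosubstrate, preincubated 5 h at 37 C/5% CO2, then pin-dosed with compounds in DMSO. Nonlytic luminescence from viable cells was read at each time point.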

[4] = qHTS RealTime-Glo MT Cell Viability Assay in HEK293 cells - 24 hour (AID 1224886); note: nearly all actives have a fitted effect of over 50% in size; note: potency is the fitted concentration of half-maximal effect; for activity change, negative = cytotoxicity: top concentration of the series differs between compounds
How it was run: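 HEK293 cells were seeded at 600 cells/well together with NanoLuc luciferase and cell-permeant prosubstrate, preincubated 5 h at 37 C/5% CO2, then given compound in DMSO by pintool. Luminescence from viable-cell prosubstrate reduction was read repeatedly over 40 h.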

[5] = A CellTox Green Cytotoxicity Assay to monitor cytotoxicity in HEK293 cells - 16 hour (AID 1224888); note: nearly all actives have a fitted effect of over 35% in size
How it was run: as §2

[6] = qHTS RealTime-Glo MT Cell Viability Assay in HepG2 cells - 0 hour (AID 1224889); note: nearly all actives have a fitted effect of over 50% in size
How it was run: as §3

[7] = A CellTox Green Cytotoxicity Assay to monitor cytotoxicity in HepG2 cells - 8 hour (AID 1224890); note: nearly all actives have a fitted effect of over 45% in size; note: potency is the fitted concentration of half-maximal effect
How it was run: as §1

[8] = qHTS assay to identify small molecule antagonists of the estrogen receptor alpha (ER-alpha) signaling pathway using the BG1 cell line in the presence of 0.1 nM 17-beta-estradiol - cell viability counter screen (AID 1259241); note: nearly all actives have a fitted effect of over 40% in size
How it was run: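 Cells were plated and left 24 hr, compounds in DMSO were pinned in, 17beta-estradiol was added to 0.1 nM final, and after 22 hr CellTiter-Fluor reagent was added for 30 min before fluorescence was read.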

[9] = qHTS assay to identify small molecule antagonists of the androgen receptor (AR) signaling pathway using the MDA cell line in the presence of 0.5 nM R1881 - cell viability counter screen (AID 1259242); note: nearly all actives have a fitted effect of over 45% in size; note: potency is the fitted concentration of half-maximal effect
How it was run: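 Human breast carcinoma MDA-kb2 cells, cultured without CO2, receive compounds alongside 0.5 nM (final) R1881 agonist. After 16 hr at 37C, viability is taken as live-cell protease signal.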

[10] = qHTS RealTime-Glo MT Cell Viability Assay in HEK293 cells - 8 hour (AID 1224887); note: nearly all actives have a fitted effect of over 50% in size; note: potency is the fitted concentration of half-maximal effect; for activity change, negative = cytotoxicity: top concentration of the series differs between compounds
How it was run: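 Measured as luminescence from the same continuously cultured HEK293 wells at successive time points (0, 8, 16, 24, 32, 40 h) after compound addition. Reagent present from seeding; dosing at 5 h; incubation 37 C.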
% is set by controls: 0 for no effect and ±100 for the full control effect.

CO[Si](CCC1CCC2OC2C1)(OC)OC (configuration not stated)
inactive: Potency [1] | Potency [2] | Potency [3] | Potency [4] | Potency [5] | Potency [6] | Potency [7] | Potency [8] | Potency [9]

COc1ccccc1OCCNCC(O)COc1cccc2[nH]c3ccccc3c12 (configuration not stated)
active: Potency [1] 23.9 µM | Potency [3] 23.9 µM | Potency [4] 10.7 µM | Potency [10] 16.9 µM
inactive: Potency [2] | Potency [6] | Potency [7]

O=S(=O)(O)CCCN1CCOCC1
inactive: Potency [1] | Potency [2] | Potency [3] | Potency [4] | Potency [5] | Potency [6] | Potency [7] | Potency [8]

CC(=O)C=O
inactive: Potency [1] | Potency [2] | Potency [3] | Potency [10] | Potency [5] | Potency [6] | Potency [7] | Potency [8] | Potency [9]

CC1=CCC(=O)O1
inactive: Potency [1] | Potency [2] | Potency [3] | Potency [10] | Potency [5] | Potency [6] | Potency [8] | Potency [9]

CCOC(=O)COc1ccc(C)cc1
inactive: Potency [1] | Potency [2] | Potency [3] | Potency [10] | Potency [5] | Potency [6] | Potency [7] | Potency [8] | Potency [9]

Oc1ccc(-c2ccccc2)c(Cl)c1
inactive: Potency [2] | Potency [3] | Potency [6] | Potency [8] | Potency [9]
active: Potency [1] 49 µM | Potency [4] 24.5 µM

Cc1cn[nH]c1
inactive: Potency [1] | Potency [2] | Potency [3] | Potency [10] | Potency [5] | Potency [6] | Potency [8] | Potency [9]

O=C1c2c(O)ccc(O)c2C(=O)c2c(NCCNCCO)ccc(NCCNCCO)c21
inactive: Potency [1] | Potency [2] | Potency [5] | Potency [6] | Potency [7]
active: Potency [3] 19 µM | Potency [4] 0.0601 µM | Potency [9] 21.1 µM

O=C1NCCN1CCN1CCC(c2cn(-c3ccc(F)cc3)c3ccc(Cl)cc23)CC1
active: Potency [1] 26.8 µM | Potency [3] 23.9 µM | Potency [4] 21.3 µM
inactive: Potency [2] | Potency [6]

CC1CNCC(C)O1 (configuration not stated)
inactive: Potency [1] | Potency [2] | Potency [3] | Potency [4] | Potency [5] | Potency [6] | Potency [8] | Potency [9]

Cn1cccc1
inactive: Potency [1] | Potency [2] | Potency [3] | Potency [10] | Potency [5] | Potency [6] | Potency [7] | Potency [8] | Potency [9]

CC(C)(C)c1n[nH]c(=O)n(N)c1=O
inactive: Potency [1] | Potency [2] | Potency [3] | Potency [4] | Potency [5] | Potency [6] | Potency [7] | Potency [8] | Potency [9]

Clc1ccccc1CN1CCc2sccc2C1
inactive: Potency [1] | Potency [2] | Potency [3] | Potency [10] | Potency [5] | Potency [6] | Potency [7] | Potency [8] | Potency [9]

Brc1ccccc1-c1ccccc1
inactive: Potency [2] | Potency [3] | Potency [4] | Potency [6] | Potency [8] | Potency [9]
active: Potency [1] 46.3 µM

C=CC/C=C/C/C=C/C/C=C/C
inactive: Potency [1] | Potency [2] | Potency [3] | Potency [10] | Potency [5] | Potency [6] | Potency [7] | Potency [8] | Potency [9]

CCCCC(CC)COC(=O)c1ccc(O)cc1 (configuration not stated)
inactive: Potency [3] | Potency [6] | Potency [8]
active: Potency [1] 34.7 µM | Potency [2] 43.5 µM | Potency [4] 54.7 µM | Potency [7] 38.9 µM

CC(C)N=C(N)/N=C(\N)Nc1ccc(Cl)cc1
active: Potency [1] 26.8 µM | Potency [4] 23.9 µM
inactive: Potency [2] | Potency [3] | Potency [6] | Potency [7] | Potency [8] | Potency [9]

CCCCCCCC(OC)OC
inactive: Potency [1] | Potency [2] | Potency [3] | Potency [4] | Potency [5] | Potency [6] | Potency [7] | Potency [8] | Potency [9]

CCOC(=O)CC(C)O (configuration not stated)
inactive: Potency [1] | Potency [2] | Potency [3] | Potency [10] | Potency [5] | Potency [6] | Potency [8]

CC(CN(C)C)CN1c2ccccc2CCc2ccccc21 (configuration not stated)
active: Potency [1] 23.9 µM
inactive: Potency [2] | Potency [3] | Potency [10] | Potency [5] | Potency [6] | Potency [7] | Potency [8]

CCN(CC)CCCN(c1ccccc1)C1Cc2ccccc2C1
active: Potency [1] 23.9 µM
inactive: Potency [2] | Potency [3] | Potency [10] | Potency [5] | Potency [6] | Potency [7] | Potency [8] | Potency [9]

CC(C)=CC1CC(C)CCO1 (configuration not stated)
inactive: Potency [1] | Potency [2] | Potency [3] | Potency [4] | Potency [5] | Potency [6] | Potency [7] | Potency [8] | Potency [9]

O=C=NCc1cccc(CN=C=O)c1
inactive: cytotoxicity increase [1] -2.41% [at 15.8 µM] | cytotoxicity increase [2] -1.28% [at 15.8 µM] | activity change, negative = cytotoxic [3] 0.437% [at 15.8 µM] | activity change, negative = cytotoxicity [4] 4.88% [at 15.8 µM] | activity change [5] -10.6% [at 15.8 µM, stronger effect = higher value] | activity change, negative = cytotoxicity [6] 2.48% [at 15.8 µM] | cytotoxicity increase [7] -0.221% [at 15.8 µM] | activity change, negative = cytotoxicity [8] -0.0453% [at 19 µM] | viability change, negative = cytotoxic [9] -0.671% [at 19 µM]

CCCCCCCC/C=C/CCCOC(C)=O
inactive: Potency [1] | Potency [2] | Potency [3] | Potency [4] | Potency [5] | Potency [6] | Potency [8] | Potency [9]

C[C@H]1O[C@@H](O[C@H]2[C@@H](O)C[C@H](O[C@H]3[C@@H](O)C[C@H](O[C@H]4CC[C@@]5(C)[C@H](CC[C@@H]6[C@@H]5C[C@@H](O)[C@]5(C)[C@@H](C7=CC(=O)OC7)CC[C@]65O)C4)O[C@@H]3C)O[C@@H]2C)C[C@H](O)[C@@H]1O
inactive: Potency [1] | Potency [2] | Potency [3] | Potency [10] | Potency [5] | Potency [6] | Potency [7] | Potency [8] | Potency [9]
